# Laboratory results as given in ChEMBL document CHEMBL3988442, “University of Dundee, Small-Polar-MMV Screening Library” (2021).
# In all, about 66,000 compounds went through this assay and about 960 (1.5%) showed an effect of 50% or more. What follows is part of a selection rich in strong results, with near analogues and random picks from the rest.
# System: Trypanosoma brucei
# Experiment: Trypanosoma brucei 72 hour study
# Type: functional, organism-based
# Parameters: scale not given: in the data most compounds retested in dose-response had high values
smiles,measurement,setting,value
COc1ccnc(N2C[C@@H]3CC[C@H](C2)N(CC2CCC2)C3=O)n1,Percent Effect,"30 µM, 30.03 µM",0.242%
O=C(O)C(F)(F)F.O=C1CC[C@H]2[C@H](CCN2S(=O)(=O)C2CC2)N1CCN1CCCC1,Percent Effect,"30.3 µM, […]",-16.69%
COc1cccc2c1ccn2CCNC(=O)CC(C)C,Percent Effect,"30 µM, 30.03 µM",-27.5%
COCC(=O)NCCn1ccc2c(OC)cccc21,Percent Effect,"30 µM, 30.03 µM",21.63%
COc1cccc2c1ccn2CCC(=O)NCCCC(=O)O,Percent Effect,"30 µM, 30.03 µM",53.78%
CC(C)(C)c1ncc2c(n1)CN(C(=O)c1ccncc1)C2,Percent Effect,"30 µM, 30.03 µM",-0.7468%
CN(C)c1ccc(C(=O)N2Cc3cnc(C(C)(C)C)nc3C2)cc1,Percent Effect,"30 µM, 30.03 µM",-40.98%
CC(C)(C)c1ncc2c(n1)CN(C(=O)c1ccc(-c3nc[nH]n3)cc1)C2,Percent Effect,"30 µM, 30.03 µM",54.09%
O=C(C1CCOCC1)N1CCO[C@H]2[C@H](Oc3cccnc3)CC[C@@H]21.O=C(O)C(F)(F)F,Percent Effect,"30 µM, 30.03 µM",-14.62%
CCN(CC)C(=O)CN(C)C(=O)c1ccc(-c2ccsc2)nc1C,Percent Effect,"30 µM, 30.03 µM",-62.98%
COc1ccccc1CC(=O)N(C)Cc1cc(C)on1,Percent Effect,"30 µM, 30.03 µM",-10.42%
COc1ccccc1CC(C)CC(=O)N(C)Cc1cc(C)on1 (stereo unspecified),Percent Effect,"30 µM, 30.03 µM",72.44%
Cc1cc(CN(C)C(=O)CC(C)C)no1,Percent Effect,"30 µM, 30.03 µM",-35.18%
CCc1nccn1C1CCCN(C(=O)C2=NN(C)C(=O)CC2)C1 (stereo unspecified),Percent Effect,"30.3 µM, […]",-18.44%
COc1ccc(C(C)(C)C)cc1CN1CCn2c(CO)nnc2C1.O=C(O)CC(O)(CC(=O)O)C(=O)O,Percent Effect,"30.3 µM, […]",3.045%
CC(=O)N1CCN([C@@H]2CC[C@@H](NC(=O)c3ccc(C)nc3)[C@H]2O)CC1,Percent Effect,"30.3 µM, […]",-14.37%
CCN1CCN(c2ncc3c(n2)CN(c2cnn(CC)c2)C3=O)CC1,Percent Effect,"30.3 µM, […]",-16.78%
CCOc1cc(CNc2nnn(C)n2)ccc1OCc1ccc(Cl)cc1,Percent Effect,"30.3 µM, […]",13.85%
O=C(c1ccc(-c2ccccc2)[nH]c1=O)N1CCN(C2CC2)CC1,Percent Effect,"30 µM, 30.03 µM",-17.15%
CO[C@H]1CN(C(=O)c2ccc(-c3ccccc3)[nH]2)CC[C@H]1N,Percent Effect,"30.3 µM, […]",21.81%
CN1[C@H]2CC[C@@H]1CN(C(=O)c1ccc(-c3ccccc3)[nH]1)CC2,Percent Effect,"30.3 µM, […]",99.15%
CCOC(=O)CCn1cnc2onc(-c3ccc(OC)cc3)c2c1=O,Percent Effect,"30 µM, 30.03 µM",-27.94%
Cc1nc(C2CCCN2C(=O)c2ccc3c(c2)nc(C)n3C)no1 (stereo unspecified),Percent Effect,10 µM,-28.6%
same,Percent Effect,"30.3 µM, […]",-7.833%
CS(=O)(=O)CC(=O)N1C[C@H]2CCC[C@@]2(COc2ccccn2)C1.O=C(O)C(F)(F)F,Percent Effect,"30.3 µM, […]",-20.95%
COc1cc(C(=O)NCc2ccc3c(c2)CCCN3C)cc(OC)c1Br,Percent Effect,"30.3 µM, […]",56.02%
CN1CCCc2cc(CNC(=O)c3cc[n+]([O-])cc3)ccc21,Percent Effect,"30.3 µM, […]",2.114%
CN1CCCc2cc(CNC(=O)c3ccncc3)ccc21,Percent Effect,"30 µM, 30.03 µM",8.977%
COC(=O)c1cccc(C(=O)NCc2ccc3c(c2)CCCN3C)c1,Percent Effect,"30.3 µM, […]",1.912%
CC(C)Oc1ccc(C(=O)NCc2ccc3c(c2)CCCN3C)cn1,Percent Effect,"30.3 µM, […]",9.808%
CN1CCCc2cc(CNC(=O)c3ccc(-n4cnnc4)cc3)ccc21,Percent Effect,"30.3 µM, […]",53.86%
